# uPA generation: qHTS for Inhibitors of Cell Surface uPA Generation; cell surface uPA generation assay, qHTS; Potency, µM (highest dose often 38.3 µM), hits mostly inhibitors; 330,000 tested, 0.31% active; active means well fitted inhibition curve with a large enough effect; inconclusive means small, poorly fitted or top-dose-only effect; inactive means no such curve, though single readings can be large or run the other way; tested in mouse RAW 264.7 cells; further: nearly all actives have a fitted effect of over 55% in size
# TCR act: Activators of T cell receptors: qHTS campaign | primary human leukocytes, anti-CD3, IL-2 HTRF, 48 h | Potency, µM (titrated, usually from 9.22 µM), hits mostly activators | 330,000 tested, under 10 active
#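 Using a-CD3 beads without co-stimulation, primary human leukocytes were exposed to compounds for 48 hr. An HTRF IL-2 kit measured the cytokine, with europium-to-d2 energy transfer producing emission at 665nm upon 320nm excitation.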
# Sfp PPTase inh: qHTS Assay for Inhibitors of Bacillus subtilis Sfp phosphopantetheinyl transferase (PPTase). 4'-phosphopantetheinyl transferase ffp (Bacillus subtilis), Q9F4F7. Biochemical Sfp PPTase activity, qHTS. Potency, µM, actives largely listed as inhibitors. 310,000 tested, 3.5% active. AID 1490, 2009;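 further: the enzyme is Sfp with the accession as filed and its product quenches rhodamine fluorescence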
#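 After 15 min at room temperature with compound, 15 nM Sfp received 5 uM rhodamine-CoA plus 12.5 uM BHQ-2-ybbR (50 mM Hepes pH 7.6, 10 mM MgCl2). Rate came from the fluorescence difference over 30 min, ex 525/em 598 nm.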
# ClpP mod: qHTS Assay for Activators of ClpP; ATP-dependent Clp protease proteolytic subunit (Bacillus subtilis (strain 168)), P80244; purified B. subtilis ClpP, FRET peptide cleavage, 20 min; Potency, µM (titrated, usually from 57.5 µM); 340,000 tested, 1.9% active; active means well fitted falling curve with a large enough effect; inconclusive means small, poorly fitted or top-dose-only effect; inactive means no such curve, though single readings can be large or run the other way; further: the source files actives as falling curves though it sought activators and does not explain the sign; nearly all actives have a fitted effect of over 65% in size
#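 Purified B. subtilis ClpP, 10 microg/mL final in Tris/HCl pH8 with KCl, BSA, glycerol and Tween-20, cleaved an Abz/nitrotyrosine-quenched decapeptide. Fluorescence (ex 320, em 430) was read at 0 and 20 min at room temperature. Delta was normalized to 5.8 microM ADEP and DMSO/no-enzyme controls.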
# Hits are given with their value; i = inactive; ? = inconclusive; nt = not tested or not shown. A selection: hits, their analogues and other compounds. The true share with any hit is near 4.2%. Unless noted, the call rests on the fitted dose curve; in most records, active means well fitted curve in the direction sought with a large enough effect; inconclusive means small, poorly fitted or top-dose-only effect, or another doubt; inactive means no such curve, though single readings can be large; an effect the other way counts as inactive or inconclusive.
SMILES,uPA generation,TCR act,Sfp PPTase inh,ClpP mod
COc1ccc(NC(=O)CCC(=O)Nc2ccc3nc(N4CCOCC4)cc(C)c3c2)c(OC)c1,i,i,i,nt
NC(Cc1cc(I)c(Oc2cc(I)c(O)c(I)c2)c(I)c1)C(=O)O (stereo not given),nt,nt,i,nt
CCOc1cc(C2Nc3ccccc3C(=O)N2c2ccccc2OC)ccc1O (stereo not given),i,i,i,?
CC(=O)N1N=C(c2ccc(Br)cc2)CC1c1cn(C)c2ccccc12 (stereo not given),i,i,i,28µM
C/C(=N/NC(=O)c1cnccn1)c1ccncc1,i,i,i,nt
CN(C)S(=O)(=O)c1cccc(-c2cn3cc(Cl)ccc3n2)c1,nt,i,i,28µM
COc1ccc(CC(=O)Nc2oc(-c3ccccc3)c(-c3ccccc3)c2C#N)cc1OC,i,i,i,32µM
N#CC(C#N)=C1C=CC=CN1/C(=C\c1ccco1)C(=O)c1ccc(Br)cc1,i,i,8.9µM,i
COc1ccc(-c2nc3cnc(N4CCN(C)CC4)nc3n(CCc3ccccc3)c2=O)cc1,nt,nt,i,nt
CCC1CCCCN1CCCNC(=O)c1ccc2c(c1)N(Cc1ccc(F)cc1)C(=O)c1ccccc1S2=O (stereo not given),i,i,i,i
O=C(CSc1nnc(-c2ccncc2)n1Cc1ccco1)c1ccc(Cl)cc1,i,i,22.4µM,i
CNc1oc(C)nc1S(=O)(=O)c1ccccc1,i,i,31.6µM,i
CCN(Cc1ccccc1)c1ccc(/C=N/N=C(N)N)cc1,i,i,?,25µM
COc1ccc(C2Nc3ccccc3C(=O)N2Cc2ccccc2)cc1COc1ccccc1F (stereo not given),nt,nt,nt,i
CC(=O)O[C@H]1C(=O)[C@@]2(C)C([C@H](OC(=O)c3ccccc3)[C@]3(O)C[C@H](OC(=O)[C@H](O)[C@@H](NC(=O)c4ccccc4)c4ccccc4)C(C)=C1C3(C)C)[C@]1(OC(C)=O)CO[C@@H]1C[C@@H]2O (stereo not given in full),nt,nt,45µM,nt
Cc1cccc2cc(C#N)c(NCCNS(=O)(=O)c3ccccc3)nc12,i,i,i,nt
CC1Cn2c(nc3sc4c(c3c2=O)CCC4)N1CCO (stereo not given),i,nt,i,17.8µM
CC(=O)Nc1nc2n(n1)C(c1ccccc1)C=C(c1ccccc1)N2 (stereo not given),i,nt,?,28µM
COc1cccc(-n2nnc3c(=O)n(Cc4ccc(Br)cc4)cnc32)c1,nt,i,35µM,i
CC(=O)N1CCOc2ccc(S(=O)(=O)NCC3CCC(C(=O)Nc4ncccc4C)CC3)cc21 (stereo not given),i,i,i,i
COc1cccc(Cn2c(N)c(C#N)c3nc4ccccc4nc32)c1OC,i,i,i,13µM
Cc1ccc(NC(=O)C(=O)NCC(c2ccc3c(c2)OCO3)N2CCN(C)CC2)cc1C (stereo not given),nt,nt,nt,i
O=c1nc2ccccc2c2n1CC(CN1CCN(c3ccccc3)CC1)N2 (stereo not given),nt,nt,i,nt
O=C(CN1C(=O)NC2(CCOc3ccccc32)C1=O)NCc1ccccc1 (stereo not given),i,i,nt,11µM
S=c1nc[nH]c2c1ncn2C1CCCO1 (stereo not given),i,i,3.98µM,nt
SMILES,uPA generation,TCR act,Sfp PPTase inh,ClpP mod
COC(=O)c1ccccc1NC(=O)c1ccc(COc2ccc(C)c(C)c2)o1,i,i,i,?
COc1ccc(C[C@@H]2CN3C(=NC[C@@H]3C)N2C[C@H](C)NC(=O)CCC2CCCCC2)cc1,i,i,50µM,i
CCCC[n+]1ccn(-c2nc3ccccc3nc2[N-]S(=O)(=O)c2ccc(C)cc2)c1,i,i,i,?
CCn1c(O)c(C=Nc2ccccc2)n(-c2ccccc2)c1=S,i,i,79µM,i
Cc1ccc(C(=O)Nc2cccc(C(=O)NCc3ccccc3)c2)cc1,10µM,i,i,i
CN1C(=O)c2cccc3c(Cl)ccc(c23)C1=O,i,i,i,16µM
COc1cc(-c2nnc(SCC(=O)/C(C#N)=C(\C)N)o2)cc(OC)c1OC,i,i,i,14µM
CCOc1ccc(S(=O)(=O)Nc2ccc3c(c2)OCO3)c2cccnc12,i,i,56.2µM,i
CC(=O)N1CCc2c(sc(NC(=O)c3cccc(N4C(=O)CCC4=O)c3)c2C(N)=O)C1,i,i,i,i
CC1=C(C(=O)Nc2cccnc2)C(c2ccccc2)n2nc(SCc3ccccc3)nc2N1 (stereo not given),nt,nt,nt,i
Cc1ccc(-n2nc3c(=O)n(CCCC(=O)NC4CCC(C)CC4)nc(C)c3c2C)cc1 (stereo not given),i,i,i,i
Cc1ccnc(NC(=O)c2sc3ccccc3c2Cl)c1,i,i,i,i
Nc1c(Cl)ncnc1N/N=C/c1cccc(O)c1,?,i,56µM,i

# Assay outcomes (PubChem)
